PMC5540273 (PLoS ONE, 2017)

Experiments:
Details in all cases: concentration: 1 μM, replicates: in singlicate; n = 1
MEK5 = tested on: T1, MEK5
T1 construct: gene MAP2K5

MEK6 = tested on: T2, MEK6
T2 construct: gene MAP2K6

MELK = tested on: MELK
MERTK = tested on: MERTK
MET = tested on: MET
MINK = tested on: T3, MINK
T3 construct: gene MINK1

MKK7 = tested on: MKK7
MKNK1 = tested on: MKNK1
MKNK2 = tested on: MKNK2
MLCK = tested on: T4, MLCK
T4 construct: gene MYLK3

MLK1 = tested on: T5, MLK1
T5 construct: gene MAP3K9

MLK2 = tested on: MLK2
MLK3 = tested on: MLK3
MRCKA = tested on: MRCKA
MRCKB = tested on: T6, MRCKB
T6 construct: gene CDC42BPB

MST1R = tested on: MST1R
MST1 = tested on: T7, MST1
T7 construct: gene STK4

MST2 = tested on: T8, MST2
T8 construct: gene STK3

MST3 = tested on: T9, MST3
T9 construct: gene STK24

MST4 = tested on: MST4
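Note: KINOMEscan kinase panel screen.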

Compound	%Inh (MEK5) [%]	%Inh (MEK6) [%]	%Inh (MELK) [%]	%Inh (MERTK) [%]	%Inh (MET) [%]	%Inh (MINK) [%]	%Inh (MKK7) [%]	%Inh (MKNK1) [%]	%Inh (MKNK2) [%]	%Inh (MLCK) [%]	%Inh (MLK1) [%]	%Inh (MLK2) [%]	%Inh (MLK3) [%]	%Inh (MRCKA) [%]	%Inh (MRCKB) [%]	%Inh (MST1R) [%]	%Inh (MST1) [%]	%Inh (MST2) [%]	%Inh (MST3) [%]	%Inh (MST4) [%]
CC(=O)Nc1cn2nc(Oc3cccc(NC(=O)c4cccc(C(F)(F)F)c4)c3)ccc2n1	93.3	5	20	73	16	22	0	0	0	0	2	23	6	7	0	0	27	0	1	0
Cn1cc(-c2ccc3c(c2)CCN3C(=O)Cc2cc(F)cc(C(F)(F)F)c2)c2c(N)ncnc21 [GSK2635225]	33	0	0	63	21	7	4	0	2	0	78	42	72	5	0	19	39	10	0	0
Cl.N#CCc1ccc(Nc2nccc(Nc3ccc(Oc4ccccc4)cc3)n2)cc1 [GW639905]	99.9	0	0	0	0	0	0	0	33	0	0	0	0	6	0	2	20	0	0	0
Cc1ccc(NC(=O)c2ccnc(N3CCCCC3)c2)cc1-c1ccc(C(=O)NCC2CC2)cc1 [GW775610]	1	6	0	3	0	5	0	0	33	0	0	0	4	0	9	4	13	32	30	0
O=C1NC(=O)C(c2ccccc2Cl)=C1Nc1cccc(Cl)c1 [SB-342409]	53	0	0	1	0	0	23	0	18	3	0	28	0	11	14	0	3	8	0	0
COc1ccc(C)c(Nc2ccnc(Nc3ccc(-c4cnc[nH]4)cc3)n2)c1.Cl [GW784041]	99.7	0	34	7	15	44	0	8	0	0	30	12	0	20	5	0	23	38	17	0
c1ccc(Oc2ccc(Nc3ccnc4cc(-c5ccc(CN6CCCCC6)o5)ccc34)cc2)nc1 [GW567143]	100	0	0	50	11	25	0	7	37	0	2	14	0	13	0	29	20	0	4	0
COC(=O)Nc1nc2ccc(Oc3ccc(CC(=O)Nc4cc(C(F)(F)F)ccc4F)cc3)cc2[nH]1 [GW680903]	31	0	0	44	0	0	8	13	3	0	0	0	0	39	0	34	0	0	4	0
CN(c1ccc(F)c(NC(=O)c2cccc(OC(C)(C)C#N)c2Cl)c1)c1ccc2nc(NC(=O)C3CC3)sc2n1	99.8	0	0	30	24	54	39	0	22	0	0	4	0	0	0	5	0	0	0	0
CN(c1ccc(NC(=O)Nc2cccc(Cl)c2)cc1)c1ccnc(N)n1.Cl [GW830707]	48	0	11	0	1	0	17	52	95.6	10	0	7	0	0	17	22	0	11	0	16
CN(C)CCNS(=O)(=O)c1ccc(-c2ccnc3[nH]ccc23)cc1 [GSK977620]	71	100	92.6	72	0	4	6	0	77	18	3	24	0	4	46	27	17	9	0	0
O=C(Nc1n[nH]c2nc(-c3cccc(O)c3)ccc12)C1CC1 [SB-711805]	95.9	0	3	47	0	51	0	0	26	94.5	0	13	3	0	0	0	0	0	0	0
Cc1ccc(Nc2ccnc(Nc3ccc(C)c(F)c3)n2)cc1O.Cl [GW582868]	92.8	0	0	38	0	0	0	0	7	24	60	0	45	0	0	18	0	9	0	0
CCNc1nccc(-c2c(-c3ccc(F)cc3)ncn2C2CCN(C)CC2)n1	19	15	11	25	0	30	0	0	0	0	0	7	0	0	0	0	0	38	21	0
Cc1ccc(NC(=O)c2cccc(N3CCCCC3)c2)cc1-c1ccc(C(=O)NCC2CC2)cc1 [GSK1917008]	20	35	0	18	0	0	0	10	18	0	0	17	12	17	0	37	13	34	13	1
COc1cc(Nc2nccc(N3CCC(NC(=O)Nc4ccc5c(c4)OCO5)C3)n2)cc(OC)c1OC (stereo not shown) [GSK1379766]	98.8	0	0	40	12	0	0	14	66	0	36	0	46	11	0	39	0	32	0	0
COc1ccc(NC(=O)c2ccoc2)cc1-c1ccc(C(=O)NCC2CC2)cc1 [GW810437]	41	16	29	0	0	7	0	0	13	0	0	25	0	0	19	0	22	8	1	0
